High-throughput results from PubChem BioAssay.
Compounds with a hit are over-represented: about 1.7% of the library has one in this group of screens.
PABP FP inh: PABP poly(A) RNA binding inhibitors, primary screen, biochemical, fluorescence polarization, uHTS | actives 1% (n = 290,000) | AID 2014, 2009 | calls only at 35 µM | Polyadenylate-binding protein 1 (Homo sapiens), P11940;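 also: calls also rest on retests at 20 µM and on dose response follow-up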
PABP1 MLLE inh: inhibitors of PABP1 MLLE–PAM2 peptide binding, primary screen, biochemical, fluorescence polarization, FITC-PAM2, GST-MLLE. inhibition, % at 20 µM. actives 0.36% (n = 360,000). AID 588489, 2011; in the data active = inhibition above about 35%, passing the limit was not always enough
eIF4E 4G PPI: eIF4E–eIF4G protein interaction inhibitors, primary screen, biochemical, uHTS, TR-FRET, eIF4GI fragment; TR-FRET eIF4E-eIF4GI(517-606) binding, 2 h; inhibition, % at 21.7 µM; actives 0.37% (n = 220,000); AID 782, 2007;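 active = inhibition above about 30%, limit read from the data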
eIF4H inh: human eIF4H binding inhibitors, primary screen, translation initiation inhibitor project, biochemical, uHTS, fluorescence polarization | eIF4H fluorescence polarization binding assay | Eukaryotic translation initiation factor 4H (Homo sapiens), Q15056 | inhibition, % at 35 µM | AID 2012, 2009 | actives 0.94% (n = 290,000);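 also: calls also rest on retests at 20 µM and on dose response follow-up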
EBV gp42 inh: Epstein-Barr virus gp42 inhibitors, primary screen, biochemical, uHTS, fluorescence polarization; AID 1085, 2008; Fluorescence polarization binding assay, mP read-out; inhibition, % (tested at 21.74 µM); actives 0.42% (n = 220,000); in the data active = inhibition above about 50%
Target sequence (Q1HVG2 whole entry, looked up): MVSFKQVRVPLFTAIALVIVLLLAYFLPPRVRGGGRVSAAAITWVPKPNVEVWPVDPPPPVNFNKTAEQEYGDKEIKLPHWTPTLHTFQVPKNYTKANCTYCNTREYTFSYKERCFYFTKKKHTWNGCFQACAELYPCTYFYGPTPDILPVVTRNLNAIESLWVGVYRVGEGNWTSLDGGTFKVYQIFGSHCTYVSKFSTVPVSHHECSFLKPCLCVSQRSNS
A number is an active result; – = inactive; ? = inconclusive; · = no result shown; + = active, no number; [ ] = another dose, or the depositor's remark. Unless noted, no rule for the calls is given here.

SMILES	PABP FP inh	PABP1 MLLE inh	eIF4E 4G PPI	eIF4H inh	EBV gp42 inh
O=C(NCc1cccnc1)c1cc(C2CCCN(S(=O)(=O)c3ccccc3)C2)on1 (configuration not stated)	·	–	·	·	·
Cc1ccc(N2C(=O)/C(=C\c3ccco3)SC2=S)cc1	+	–	–	77	–
CC(=O)Nc1ccc(NC(=S)NC(=O)c2ccc(-c3ccccc3)cc2)cc1	·	–	·	·	·
O=C(N/N=C/c1ccccn1)c1sc2ccccc2c1Cl	–	–	–	–	–
CCCCOC(=O)C(C#N)c1nc2ccccc2nc1N1CCOCC1 (configuration not stated)	–	–	–	–	–
Cc1ccc(Cc2cnc(NC(=O)/C(C#N)=C/c3ccc(-c4ccccc4[N+](=O)[O-])o3)s2)cc1	–	–	–	–	–
CCN(CC)CCN1CNC(=S)NC1	·	–	·	·	·
CCN1CCc2c(sc(N)c2C#N)C1	–	–	–	–	–
O=C(OCc1nnc(-c2ccccc2)o1)c1ccc(Cl)cc1	–	–	–	–	–
O=C1CC(/C=C/c2ccco2)=Nc2ccccc2N1	+	–	–	95	–
CCn1c2ccccc2c2cc(N)ccc21	+	–	–	72	–
COc1ccccc1C(=O)N/C(=C/c1ccco1)C(=O)Nc1cccc(C(=O)O)c1	+	–	·	67	·
O=C(/C=C/c1ccco1)OCc1nnc(-c2ccc(Cl)cc2)o1	+	–	–	56.9	–
COC/C=C/C1=CC2=CC(=O)C(C)(OC(=O)C3CCCC3)C(=O)C2=CO1 (configuration not stated)	+	–	–	62	–
CCCn1nc(C(=O)Nc2ccc(S(=O)(=O)Nc3nccs3)cc2)c2ccccc2c1=O	+	–	–	58	–
CN(C(=O)Cn1c(=O)oc2cc(S(=O)(=O)N3CCCC3)ccc21)C1CCCCC1	–	–	·	–	·
COc1ccc(Cn2c(C)nc3c(c2=O)c2nc4ccccc4nc2n3Cc2ccco2)cc1	·	–	·	·	·
COC(=O)COc1ccc(S(=O)(=O)Nc2ccc3c(c2)OCO3)cc1	–	–	55.4[fluorescence artefact?]	–	–
O=C(CNC(=O)c1ccc(Br)o1)NNC(=O)COc1ccccc1Cl	·	–	·	·	·
CC(=O)OC1=C(C#N)Cn2ccc3cccc1c32	–	·	31.5	–	–
O=C(/C=C/c1ccco1)Nc1ccccc1C(=O)O	+	–	–	–	–
O=C1C=C(Nc2ccc(O)cc2)CC(c2ccco2)C1 (configuration not stated)	–	–	–	–	–
COc1ccc(C2CC=C(C(C)=O)CN2S(=O)(=O)c2ccccc2)cc1 (configuration not stated)	·	–	·	·	·
O=c1c2c3c(sc2n2c(=S)[nH]nc2n1-c1ccccc1)CCC3	–	–	37.6	–	–
COc1cc(/C=C/C(=O)OCC(=O)Nc2ccc(S(N)(=O)=O)cc2)ccc1O	+	–	–	52.2	–
SMILES	PABP FP inh	PABP1 MLLE inh	eIF4E 4G PPI	eIF4H inh	EBV gp42 inh
O=C(N/N=C\c1cc(Br)c(Br)o1)c1cncc(Br)c1	–	–	–	–	–
N#C/C(=C\c1ccccc1OCc1ccc(C(=O)O)cc1)c1ccccc1	–	–	–	–	–
COc1ccc(/C=C2\SC(c3ccc(C)cc3)=NC2=O)cc1OC	–	–	–	?	52.9
CCOC(=O)N1CCN(c2nc3ccccc3nc2C(C#N)C(=O)NCCc2ccccc2)CC1 (configuration not stated)	+	–	–	–	–
CN(C)c1ccnc2c[cH-]cc12.[Fe].c1ccc(-[c-]2[c-](-c3ccccc3)[c-](-c3ccccc3)[c-](-c3ccccc3)[c-]2-c2ccccc2)cc1 (configuration not stated)	–	–	41	–	–
C=CCN1C(=O)CSC1=Nc1cccc(O)c1	–	–	30	–	–
O=C(CSc1ccccn1)Nc1ccc2c(c1)C(=O)c1ccccc1C2=O	–	–	–	–	52.1
CCCCN1CCc2[nH]c(=S)[nH]c(=O)c2C1	–	49	–	–	–
Cc1cccc(-n2c(=O)c3c4c(sc3n3c(=S)[nH]nc23)CCC4)c1	–	–	31.6	–	–
N#CC(C#N)=Cc1cccn1-c1ccc(C(=O)O)cc1	–	–	–	86.8	–
O=C1CC(/C=C/c2ccccn2)=Nc2ccccc2N1	–	–	–	–	–
Cc1cc(C)nc(Nc2nc(=O)c3ccccc3s2)n1	–	38	–	–	–
CCOC(=O)C1=C(CS(=O)(=O)c2ccc(F)cc2)NC(=O)NC1c1ccc(O)c(O)c1 (configuration not stated)	–	–	·	–	·
COC(=O)CN1C(=O)N(c2ccccc2)C(N(O)C(=O)Nc2ccccc2)C1(C)C (configuration not stated)	–	–	–	–	139
O=C(NC(=S)Nc1ccccc1)c1csnn1	–	37	–	–	–
CCOC(=O)c1c(-c2ccccc2)oc2cc(CN(C)C)c(O)c(CN(C)C)c12	·	–	·	·	·
Cc1ccc(/C=C2/NC(=O)N(Cc3ccccc3)C2=O)s1	?	–	–	?	–
CCO/N=C1\C(=O)N(c2ccccc2)c2ccccc21	–	–	–	–	–
CCOc1cc(C2C(C#N)=C(N)OC(C)=C2C(C)=O)c(Br)c(Br)c1OC(C)C (configuration not stated)	–	–	–	–	–
O=C(NCC1CCCO1)/C(=C/c1cn(-c2ccccc2)nc1-c1cccnc1)NC(=O)c1ccccc1 (configuration not stated)	–	–	–	–	–
COc1cccc(NC(=O)C(=O)N/N=C(\C)CC(=O)Nc2ccc(NC(C)=O)cc2)c1	–	–	·	–	·
COc1ccc(NS(=O)(=O)c2ccc3c(c2)[C@H]2C=CC[C@H]2[C@@H](c2ccc(C(=O)O)cc2)N3)cc1	+	–	·	97	·
NC(=O)COC(=O)c1cccc2c1-c1ccccc1C2=O	+	–	–	?	–
COc1ccccc1NC(=O)C1=C(C)NC(=O)NC1c1cc(C)cs1 (configuration not stated)	+	–	–	–	–
CCN(CC(=O)Nc1c(F)cccc1F)C(=O)CSCc1c(C)noc1C	·	–	·	·	·
CCOc1ccc(N2C(=O)C(Cl)=C(Nc3ccccc3O)C2=O)cc1	–	–	–	10.7	–
CC1CCCCN1C(=S)NC(=O)c1cccs1 (configuration not stated)	–	–	92.1	–	–
Cc1ccc(CNC(=O)c2cnccn2)cc1	–	–	–	–	–
